Data: PubChem BioAssay AID588676 (Johns Hopkins Ion Channel Center, 2011)
Among all 310,000 compounds or so, about 3,900 (1.3%) were called active.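 Rule for the calls: active = calcium-response B-score plate-corrected more than 3 library SD below zero, starting fluorescence within 5 deviations, no agonist response on first addition; inactive = the rest.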 The full list was thinned out, with actives kept by preference.

target: Mas-related G-protein coupled receptor member X1 (Homo sapiens) (UniProt Q96LB2); test: blockade of BAM8-22-evoked MrgX1 calcium response – HEK293 cells, Fluo-4 calcium flux, primary screen (AID 588676); conditions: Fluo-4, BAM8-22 antagonism, at 10 µM; hits give low values;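 for B-score: peak minus trough fluorescence over baseline after final BAM8-22 challenge near maximal dose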
Sequence (Q96LB2 whole entry, looked up): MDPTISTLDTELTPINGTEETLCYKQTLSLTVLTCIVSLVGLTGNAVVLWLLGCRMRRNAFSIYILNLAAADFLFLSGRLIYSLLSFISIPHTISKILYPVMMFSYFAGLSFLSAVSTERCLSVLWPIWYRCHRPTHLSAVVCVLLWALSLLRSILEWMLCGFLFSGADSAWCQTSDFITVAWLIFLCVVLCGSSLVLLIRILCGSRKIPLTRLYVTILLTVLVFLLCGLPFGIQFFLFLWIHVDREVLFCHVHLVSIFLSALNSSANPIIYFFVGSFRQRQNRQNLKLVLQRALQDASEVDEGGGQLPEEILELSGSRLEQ

B-score, inactive:
CN(C)C(=O)N=NC(=O)N(C)C
O=C(CCN1C(=O)[C@H]2CC=CC[C@H]2C1=O)NCc1nc(-c2ccccc2)no1
O=C1CC(c2c(F)cccc2Cl)C(n2cncn2)C(O)=C1C1NCCc2ccccc21 (stereo not given)
CC(C)NC(=O)NNc1c(Cl)cncc1Cl
CC(NC(=O)CCCC1CCCCC1)c1ccc(S(N)(=O)=O)cc1 (stereo not given)
COc1cc(NC(=O)CN2C(=O)NC(C)(c3ccc(OC(F)F)cc3)C2=O)cc(OC)c1OC (stereo not given)
CCOC(=O)C1=C(c2ccc(OC)cc2)C(=O)c2ccccc2C1=O
C[C@@H](NC(=O)OC(C)(C)C)c1nnc(S(=O)(=O)Cc2ccccc2)o1
Cc1ccc(S(=O)(=O)Nc2nc3ccccc3s2)cc1[N+](=O)[O-]
O=C(COc1coc(CN2CCN(c3ccccc3)CC2)cc1=O)Nc1ccccc1F
Cc1cccc(OCC(O)Cn2c(N3CCCCC3)nc3c2c(=O)[nH]c(=O)n3C)c1 (stereo not given)
Cc1ccccc1N1CC(C(=O)Nc2ccc(S(=O)(=O)N3CCCC3)cc2)CC1=O (stereo not given)
CCOC(=O)CNC(=O)CSc1ncccc1-c1nc2ccccc2[nH]1
CCOC(=O)CSc1ncc(-c2cccc(Cl)c2)cn1
COc1ccc(C(=O)NCc2nnc(SCC(=O)NC3=NCCS3)n2C)cc1
COc1ccc(C(=O)NCCn2nc(C)cc2C)cc1OC1CCN(C(C)=O)CC1
COc1cccc2cc(C(N)=O)/c(=N\NC(=O)c3ccccc3)oc12
CCOC(=O)c1nn(-c2cccc(C)c2)cc1C(=O)c1ccccc1
COc1ccc(C2(O)C(=O)Nc3ccccc32)cc1 (stereo not given)
Cc1cc(C(=O)NC2CCCc3c2cnn3-c2cccc(C)c2C)c(C)o1 (stereo not given)
CCOc1ccc(C(=O)Nc2ccc(S(=O)(=O)Nc3cc(C)on3)cc2)cc1
Cc1ccc(S(=O)(=O)N2CCN(C(=O)N3CCOCC3)CC2)c(C)c1
CCC(C)(C)NC(=O)CN(C(=O)CCC(=O)Nc1nccs1)c1ccc2c(c1)OCO2
CC(=O)N1CCN(C(=O)c2cc(-c3ccc(Cl)s3)nc3ccccc23)CC1

B-score, active:
CCOc1ccc(CC(=O)Nc2ccc(S(=O)(=O)Nc3cc(C)on3)cc2)cc1OCC -7.96
Cc1ccc(S(=O)(=O)C(C#N)c2nc3ccccc3nc2N2CCCC2)cc1C (stereo not given) -6.25
O=C(c1ccccc1)C(Cn1cncn1)C(Sc1ccccc1)c1ccccc1 (stereo not given) -5.84
CN(c1cccc(NC(=O)Nc2ccc(Cl)cc2)c1)S(C)(=O)=O -8.9
Cc1cc(Nc2cc(N3CCN(C)CC3)nc(Sc3ccc(NC(=O)C4CC4)cc3)n2)n[nH]1 -6.92
C=CCNC(=O)c1cc(-c2ccccc2O)on1 -5.5
